The results in this text go back to PubChem BioAssay (NCATS).

Assay [1] in a line: qHTS profiling for inhibitors of Plasmodium falciparum (3D7) proliferation (AID 743322).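 Further: infected erythrocytes exposed to compound for 72 h before lysis; 100% = DMSO vehicle wells and 0% = 0.29 µM artemisinin.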 The settings on record: P. falciparum 3D7 proliferation; at 28.7 µM (top of the series) unless noted. An outline of the steps: (§1)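 Parasite DNA was quantified by SYBR Green I fluorescence (ex 485, em 535 nm) after overnight lysis in saponin/Triton buffer at room temperature. Cultures at 0.3% parasitemia and 2.5% hematocrit were first exposed to compound for 72 h at 37 C; signals were normalised to artemisinin (0.29 uM) and vehicle wells.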
In general terms: qHTS replaces the single test concentration by a dilution series.

Assay [2] can be described thus: qHTS profiling for inhibitors of Plasmodium falciparum (DD2) proliferation (AID 743323). The settings on record: lower = more inhibition; at 28.7 µM (top of the series) unless noted. The essentials: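 Parasite DNA quantified by SYBR Green fluorescence (ex 485, em 535 nm) after saponin/Triton lysis and overnight dark incubation. Cultures: 0.3% parasitemia, 2.5% hematocrit, 72 h, 37 C; data scaled between DMSO and 0.29 uM artemisinin.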

Assay [3] can be described thus: qHTS profiling for inhibitors of Plasmodium falciparum (HB3) proliferation (AID 743324; active means well fitted curve in the direction sought with a large enough effect; an effect the other way counts as inactive or inconclusive;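 further: 100% = DMSO vehicle wells and 0% = artemisinin-treated control wells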). The settings on record: Plasmodium falciparum HB3 blood-stage proliferation; at 28.7 µM (top of the series) unless noted. The essentials:
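SYBR Green fluorescence (485 ex/535 em) of lysed cultures, incubated overnight at room temperature in the dark, quantifies parasite DNA. Infected erythrocytes at 0.3% parasitemia and 2.5% hematocrit were exposed 72 h; values normalized to DMSO and 0.29 uM artemisinin controls.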

The nature of assay [4]: qHTS profiling of the MIPE4 collection as inhibitors of Plasmodium falciparum (3D7) proliferation (AID 743344).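 Further: scaled between DMSO vehicle wells and 0.29 µM artemisinin as full inhibition.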 Particulars: P. falciparum 3D7 in erythrocytes, SYBR Green DNA fluorescence, 72 h; at 28.5 µM (top of the series) unless noted. The essentials:
as §1

Assay [5] is described as follows: qHTS profiling of the MIPE4 collection as inhibitors of Plasmodium falciparum (DD2) proliferation (AID 743345). Particulars: P. falciparum Dd2 in erythrocytes, SYBR Green DNA, 72 h; at 28.5 µM (top of the series) unless noted. An outline of the steps: as §1
Assay [6] can be described thus: qHTS profiling of the MIPE4 collection as inhibitors of Plasmodium falciparum (DD2) proliferation (Rep 2) (AID 743346). Particulars: P. falciparum Dd2 in erythrocytes, SYBR Green DNA, 72 h; at 28.5 µM (top of the series) unless noted. The essentials:
as §1

Assay [7] in a line: qHTS profiling of the MIPE4 collection as inhibitors of Plasmodium falciparum (HB3) proliferation (AID 743347).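 Further: plate controls were DMSO vehicle wells for no effect and artemisinin wells for full effect.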 The settings on record: P. falciparum HB3 in erythrocytes, SYBR Green DNA, 72 h; at 28.5 µM (top of the series) unless noted. The essentials:
as §1

The nature of assay [8]: Cell Proliferation Assay Versus the ED40515 IL2 Dependent ATL cell lines (AID 1053195; calls by dose curve). The settings on record: ED40515 IL2-dependent ATL cells. The essentials:
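CellTiter-Glo luminescence (15 min, RT) measured viability after 48 hours at 37C; cells were ED40515 +IL2, 1000/well, in phenol red-free RPMI with 5% FBS. Controls: DMSO and 9.2 uM bortezomib.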

Assay [9] is described as follows: High-throughput drug toxicity screening in the BPDCN cell line Gen2.2 (AID 1224824).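 Further: cells exposed to compounds for 48 h before reading.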 Particulars: Gen2.2 BPDCN cells; at 45.8 µM (top of the series) unless noted. An outline of the steps:
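CellTiter-Glo luminescence after 48 h compound exposure of Gen2.2 cells; percent activity set with DMSO as 100% and bortezomib (9.2 uM final) as 0%. Cells seeded at 500 per well, RPMI + 10% FBS, 37 °C.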

Assay [10] can be described thus: High-throughput drug toxicity screening in the BPDCN cell line Cal-1 (AID 1224825). The settings on record: Cal-1 BPDCN cell viability, qHTS; at 45.8 µM (top of the series) unless noted. An outline of the steps: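 Percent activity derived from CellTiter-Glo luminescence, scaling DMSO to 100% and 9.2 uM final bortezomib to 0%. BPDCN Cal-1 cells (500/well, RPMI plus 10% FBS) incubated with compounds 48 hours at 37C before reading.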

Assay [11] in a line: qHTS assay for measurement of the activity of small molecule inhibitors on Zika virus induced Caspase-3 activity in human iPSC derived neural progenitor cells (hNPCs) (AID 1224857; active means well fitted curve in the direction sought with a large enough effect; an effect the other way counts as inactive or inconclusive; further: % of control where 0% means no effect; nearly all actives have a fitted effect of over 65% in size). The essentials:
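In medium with heparin 2 ug/ml and cyclopamine 2 uM, hNPCs (350 cells/well) received compound for one hour and then Zika virus at 2 FFU/cell; caspase activity was measured by Caspase-Glo 3/7 luminescence 6 h post-infection.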

Assay [12] can be described thus: qHTS assay for measurement of the activity of small molecule inhibitors on Zika virus induced Caspase-3 activity in human astrocytoma cells (AID 1224859; active means well fitted curve in the direction sought with a large enough effect; an effect the other way counts as inactive or inconclusive;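 further: plate controls were ZIKV-infected untreated cells for no effect and uninfected cells for full effect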). The essentials: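 A cell-based luminescent caspase-3/7 assay used SNB-19 cells infected with ZIKV (2 FFU/cell) for 6 h following 1 h compound pretreatment.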
Assay [13] in a line: qHTS Screen of the MIPE 4.0 Collection Against Ewings Sarcoma (RDES) (AID 1259252; active means well fitted curve in the direction sought with a large enough effect; an effect the other way counts as inactive or inconclusive; further: nearly all actives have a fitted effect of over 35% in size; further: potency means the concentration at half of the fitted maximal effect). An outline of the steps:
(§2)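 Cells plated in serum-containing RPMI (5% FBS) and treated with compound dilutions for 48 h. Readout luminescent viability; normalization relied on vehicle (no inhibition) and media-only columns (full inhibition).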

Assay [14] is described as follows: qHTS Screen of the MIPE 4.0 Collection Against Ewings Sarcoma (TC71) (AID 1259253; active means well fitted curve in the direction sought with a large enough effect; an effect the other way counts as inactive or inconclusive; further: potency means the concentration at half of the fitted maximal effect; nearly all actives have a fitted effect of over 40% in size). The essentials:
as §2

Assay [15] can be described thus: qHTS Screen of the MIPE 4.0 Collection Against Ewings Sarcoma (TC32) (AID 1259256; active means well fitted curve in the direction sought with a large enough effect; an effect the other way counts as inactive or inconclusive; further: nearly all actives have a fitted effect of over 45% in size; further: potency means the concentration at half of the fitted maximal effect). The essentials:
as §2

The nature of assay [16]: Identifying Small Molecule Inhibitors of Pancreatic Cancer Stem Cells (A2780, Spheroid) (AID 1259357; active means well fitted curve in the direction sought with a large enough effect; an effect the other way counts as inactive or inconclusive;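 further: spheroids pre-formed over 14 days in stem cell medium on hydrogel; compound exposure lasted 48 h before the ATP luminescence read; 100% = DMSO treated cells and 0% = wells without cells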). Particulars: Potency: A2780 spheroid viability. The essentials:
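Spheroids grown 14 days in stem cell media on hydrogel-coated nonadherent plates; 2D lines seeded directly. Compounds added after 4 h attachment, 48 h at 37C, 5% CO2; CellTiter-Glo luminescence normalized to DMSO (no inhibition) and no-cell wells (full inhibition).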

Assay [17] is described as follows: qHTS Screen of the MIPE 4.0 Collection Against Ewings Sarcoma (EW8) (AID 1259255; active means well fitted curve in the direction sought with a large enough effect; an effect the other way counts as inactive or inconclusive; further: nearly all actives have a fitted effect of over 35% in size; further: potency means the concentration at half of the fitted maximal effect;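 on viability: 100% = DMSO-treated cells and 0% = medium-only wells without cells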). An outline of the steps: as §2

SMILES strings stand for the structures. Records with an inconclusive call do not appear. Calls of active or inactive are those of the source. Unless noted, how the calls were made is not given here.

As to `COc1cc(F)c(F)c(Nc2ccc(I)cc2F)c1NS(=O)(=O)C1(C[C@H](O)CO)CC1`, the remaining parasite growth % (stronger effect = lower value) in assay [1] was determined as 83.5%. Besides, in assay [2], the activity, percent of control came to 78.6%. In addition, the remaining proliferation (% of control), lower = more inhibition in assay [3] came out at 39.5%. The molecule further yielded a parasite growth, % of DMSO control in [4] of 45.3%. In assay [5], this molecule registered a parasite growth remaining, % of DMSO control (lower = more inhibition) of 71.1%. In addition, the parasite growth, % of control (lower = inhibition) in assay [6] was determined as 26.7%. Besides, the growth, % of control in assay [7] was 17.2%. Besides, the Potency in assay [8] was 37.2 µM (active); in assay [13] it was 20.9 µM (active); in assay [14], 16.6 µM (active); in assay [15], 11.8 µM (active). In addition, in [9], the cell viability, % of control (lower = more cytotoxic) was found to be 27.8%. The viability (% of control) in assay [10] was determined as 82.2%. The Potency entry in assay [11], in [12] and in assay [16] was “inactive” each time.

On to `CC[C@@H](C)[C@H](NC(=O)[C@H](CC1CCCCC1)NC(=O)c1ccno1)C(=O)N1CCC2(CCc3ccccc32)CC1`, for which the remaining parasite growth % (stronger effect = lower value) in [1] was -1.46%. Also, in assay [2], the activity, percent of control is -0.289%. Besides, the remaining proliferation (% of control), lower = more inhibition in assay [3] was -0.621%. In addition, the parasite growth, % of DMSO control in [4] was 5.26%. In [5], this molecule yielded a parasite growth remaining, % of DMSO control (lower = more inhibition) of 7.23%. Moreover, the parasite growth, % of control (lower = inhibition) in assay [6] was determined as 14%. The growth, % of control in [7] stood at 5.03%. The Potency in [8] is 2.64 µM (active). In addition, the cell viability, % of control (lower = more cytotoxic) in assay [9] was determined as 168%. Also, the viability (% of control) in assay [10] worked out at 111%. In addition, the Potency result in assay [12], in assay [13] and in assay [17] was “inactive” in each case.

As to `N#Cc1ccc(C(c2ccc(C#N)cc2)n2cncn2)cc1`, in [1], the remaining parasite growth % (stronger effect = lower value) was determined as 85.5%. The activity, percent of control in assay [2] worked out at 86.6%. Besides, the remaining proliferation (% of control), lower = more inhibition in assay [3] is 95.8%. Moreover, the parasite growth, % of DMSO control in [4] is 89.2%. In addition, the parasite growth remaining, % of DMSO control (lower = more inhibition) in assay [5] turned out to be 93.7%. In addition, the parasite growth, % of control (lower = inhibition) in [6] was 123%. The molecule further yielded a growth, % of control in assay [7] of 101%. For the same molecule, the Potency in assay [8] was 10.5 µM (active); in assay [17], 20.9 µM (active); in assay [15] it was 14.8 µM (active). The cell viability, % of control (lower = more cytotoxic) in [9] came out at 33%. Further, in assay [10], the viability (% of control) was found to be 70.2%. For the same molecule, the Potency result in [11], in assay [12] and in [16] was “inactive” throughout.

`CC1(C)Cc2c(-c3ccccc3)c(-c3ccc(Cl)cc3)c(CC(=O)O)n2C1`: the remaining parasite growth % (stronger effect = lower value) in [1] was 6.49%. For the same molecule, the activity, percent of control in assay [2] worked out at 13.4%. The remaining proliferation (% of control), lower = more inhibition in [3] is 7.77%. Also, the parasite growth, % of DMSO control in [4] stood at 61%. Moreover, the parasite growth remaining, % of DMSO control (lower = more inhibition) in assay [5] was 90.7%. Further, the parasite growth, % of control (lower = inhibition) in [6] came to 63.6%. Also, the Potency in [8] is 5.26 µM (active); in [14], 16.6 µM (active). For the same molecule, in assay [9], the cell viability, % of control (lower = more cytotoxic) is 71.9%. The viability (% of control) in [10] worked out at 78.3%. Also, the Potency result in [11] and in assay [12] was “inactive” in each case.

For the molecule `CNC(=O)c1ccc(C)c(-n2c(C)cc(OCc3ccc(F)cc3F)c(Br)c2=O)c1`, in assay [1], the remaining parasite growth % (stronger effect = lower value) worked out at 91.9%. Also, the remaining proliferation (% of control), lower = more inhibition in assay [3] came out at 52.2%. The molecule also registered a parasite growth, % of DMSO control in assay [4] of 42%. The parasite growth remaining, % of DMSO control (lower = more inhibition) in assay [5] was 84.9%. Besides, the parasite growth, % of control (lower = inhibition) in assay [6] worked out at 50.9%. In addition, the Potency in assay [8] is 5.9 µM (active). Besides, in assay [9], the cell viability, % of control (lower = more cytotoxic) is 140%. Besides, the viability (% of control) in assay [10] was 94.3%. Also, the Potency entry in assay [11] and in assay [12] was “inactive” throughout.

`COc1ccc(-c2c(-c3ccc(O)cc3O)n[nH]c2C)cc1`: the remaining parasite growth % (stronger effect = lower value) in assay [1] turned out to be 1.98%. Besides, the remaining proliferation (% of control), lower = more inhibition in assay [3] was 0.491%. The molecule also had a parasite growth, % of DMSO control in [4] of 47% [at 57.5 µM]. In assay [5], the parasite growth remaining, % of DMSO control (lower = more inhibition) was 61.8% [at 57.5 µM]. For the same molecule, in assay [6], the parasite growth, % of control (lower = inhibition) stood at 45.5% [at 57.5 µM]. The same molecule yielded a growth, % of control in [7] of 106% [at 57.5 µM]. Further, in assay [8], the Potency was 2.09 µM (active). Moreover, in [9], the cell viability, % of control (lower = more cytotoxic) turned out to be 96.4% [at 92.2 µM]. Besides, the viability (% of control) in assay [10] amounted to 61.9% [at 92.2 µM]. Besides, the Potency result in [11], in [12], in [15] and in assay [16] was “inactive” each time.

For `COc1nc(-c2ccc3c(c2)OCO3)n(-c2ccc(NC(=O)CSc3ccccc3)cc2)n1`, the remaining parasite growth % (stronger effect = lower value) in assay [1] was determined as 96.2%. In assay [2], the activity, percent of control came out at 95.9%. Further, the remaining proliferation (% of control), lower = more inhibition in assay [3] turned out to be 94.2%. Also, the parasite growth, % of DMSO control in [4] came out at 51.6%. In [5], this molecule showed a parasite growth remaining, % of DMSO control (lower = more inhibition) of 86.8%. Moreover, the parasite growth, % of control (lower = inhibition) in assay [6] came to 61.9%. The molecule also registered a growth, % of control in [7] of 82%. For the same molecule, the Potency in assay [8] and in assay [14] was 20.9 µM (active) each time. Besides, in assay [9], the cell viability, % of control (lower = more cytotoxic) came to 127%. Further, the viability (% of control) in assay [10] was determined as 116%. The Potency result in [11], in [12] and in [17] was “inactive” each time.
